Screens from PubChem.
HT1080NT lethal – qHTS for induction of synthetic lethality in tumor cells producing 2HG: qHTS for the HT-1080-NT fibrosarcoma cell line; HT-1080-NT fibrosarcoma viability, CellTiter-Glo ATP luminescence, 48 h; Potency, µM (highest dose often 46.1 µM), most hits filed as cytotoxic; 360,000 compounds, 1.6% hits; AID 686970, 2013;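 note: NT is the 2HG producing partner of a matched IDH1 knockdown line; nearly all actives have a fitted effect of over 55% in size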
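750 cells/well, RPMI + 5% FBS; 2 h settle, compound pin-transfer, 48 h at 37 degrees C. CellTiter-Glo 10 min RT, luminescence. Normalized to DMSO and media-only wells.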
DT40 TDP1 no CPT – qHTS for Inhibitors of human tyrosyl-DNA phosphodiesterase 1 (TDP1): qHTS in cells in absence of CPT. AID 686978, 2013. DT40 Tdp1-/- hTDP1 cells, no CPT, ATP luminescence, 48 h. Potency, µM (series often up to 46.2 µM), usual class: inhibitors. 420,000 compounds, 15% hits; note: nearly all actives have a fitted effect of over 55% in size
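Chicken DT40 Tdp1-/- cells stably complemented with human TDP1 were seeded at 400 cells/well with DMSO in place of 20 nM camptothecin. After compound pinning, cells grew at least 48 hr at 37 °C; viability read by CellTiter-Glo luminescence.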
IL1B secr inh – qHTS for Inhibitors of Inflammasome Signaling: IL-1-beta AlphaLISA Primary Screen; THP-1 LPS/ATP IL-1B secretion, AlphaLISA, 16 h; stronger effect = lower value; activity change, % at 57.5 µM; 360,000 compounds, 4.7% hits; in the data active = activity change below about -50%; inconclusive = mostly about -30% to -49%
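Secreted IL-1B measured by AlphaLISA bead assay after 16 h compound exposure of THP-1 cells; compounds (final up to 57.5 uM) added 1 h before LPS (250 ng/mL) and ATP (1.25 mM) stimulation; lower signal means less secretion.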
HT1080 IDH1KD tx – qHTS for induction of synthetic lethality in tumor cells producing 2HG: qHTS for the HT-1080-IDH1KD cell line. AID 686971, 2013. 360,000 compounds, 2% hits. Potency, µM (top dose mostly 46.1 µM), hits mostly cytotoxic. HT-1080 IDH1 knockdown viability, ATP luminescence, 48 h
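HT-1080-IDH1KD cells (IDH1 knocked down), 750/well in RPMI with 5% FBS, treated with compound 48 h at 37 degrees C. Viability by CellTiter-Glo luminescence, normalised to DMSO and no-cell wells; concentration-response curves classed.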
TDP1 cell CPT – qHTS for Inhibitors of human tyrosyl-DNA phosphodiesterase 1 (TDP1): qHTS in cells in presence of CPT; chicken DT40 Tdp1-/-;hTDP1 cells + 20 nM CPT, ATP luminescence, 48 h; Potency, µM (top dose mostly 46.2 µM), actives largely listed as inhibitors; 420,000 compounds, 12% hits; note: nearly all actives have a fitted effect of over 55% in size
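Chicken DT40 Tdp1-/- cells stably complemented with human TDP1 were seeded at 400 cells/well in medium containing 20 nM camptothecin, exposed to pin-transferred compounds, and grown at 37 °C for at least 48 hr. Viability was read as ATP luminescence.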
A number is an active result; 0 = inactive; ? = inconclusive; - = no result shown; ! = not confirmed by another sample. Hits are enriched below; roughly 19% of the tested compounds scored in any of these assays. Unless noted, calls come from the whole dose curve; as a rule, active = well fitted curve in the direction sought with a large enough effect; inconclusive = small, poorly fitted or top-dose-only effect, or another doubt; inactive = no such curve, though single readings can be large; an effect the other way counts as inactive or inconclusive.

SMILES	HT1080NT lethal	DT40 TDP1 no CPT	IL1B secr inh	HT1080 IDH1KD tx	TDP1 cell CPT
CCC1(C(=O)NC(=Nc2ccccc2)Nc2ccccc2)CCOC1=O (configuration not stated)	0	0	0	0	0
COc1ccccc1N(C)S(=O)(=O)c1ccc(C(=O)N(C)Cc2cccc(OC)c2OC)cc1	0	21µM	0	0	?
COc1ccc(CNc2ccc([N+](=O)[O-])cc2C)cc1	0	0	0	0	?
CCC(C(=O)Nc1cc(C)nn1-c1nc(C)cc(C)n1)c1ccccc1 (configuration not stated)	0	18.4µM	0	0	25.9µM
COc1cc2nc(N3CCCCC3)nc(NC3CCN(C)CC3)c2cc1OC	20µM	7.9µM	-	11µM	7.9µM
CCCOc1cccc(-c2nc3ccccc3c(=O)o2)c1	0	?	0	0	?
COc1cc(OC)cc(C(=O)Nc2nc3ccccc3[nH]2)c1	0	29µM	0	0	21µM
COC(=O)C1=C(C)N(Cc2ccccc2)C(=NCc2ccco2)N[C@H]1c1cccc(F)c1	0	18µM	?	0	12µM
Cc1nc(/C=C\C(=O)O)c2cc(C)oc2n1	0	0	-66	0	0
COc1cc(Cl)ccc1OCc1cc(C(=O)N2C[C@]3(C)C[C@H]2CC(C)(C)C3)no1	0	16.4µM	0	0	?
CCOC(=O)C1=CC[C@@H](c2ccccc2)N(S(=O)(=O)c2ccc(C)cc2)[C@H]1/C=C/c1ccccc1	0	9.2µM	0	0	13µM
COc1ccc(NC(=S)N2CCN(Cc3cccc(F)c3)CC2)c(OC)c1	0	21µM	0	0	23µM
CCOc1ccc(NC(=O)c2c(NC(=O)c3ccncc3)sc3c2CCC(C(C)(C)C)C3)cc1 (configuration not stated)	-	20.6µM	-	-	?
CCO[C@@H]1OC(C(=O)N2CCN(Cc3ccccc3)CC2)=C[C@H](c2csc3ccccc23)[C@H]1CCCO	?	29µM	-54	0	13µM
CC(C)(CO)NCC(O)Cn1cc(C=O)c2ccccc21 (configuration not stated)	0	0	0	0	0
COc1ccc(-c2cc(C(F)(F)F)nc(SCC(=O)N3CCOCC3)n2)cc1OC	0	?	?	0	0
CCC(C)Oc1ccc(C(=O)Nc2ccc(CN3CCOCC3)cc2)cc1 (configuration not stated)	?	15µM	?	0	21µM
COc1ccc(NC(=O)CN2CCN(CC(=O)Nc3ccc(F)cc3)CC2)c(OC)c1	0	?	0	0	?
CC(=O)NC(C(=O)c1ccccc1)C(=O)c1ccccc1	0	0	0	0	0
Cc1ccc(S(=O)(=O)c2cn(C)c3cc(N4CCN(C)CC4)c(F)cc3c2=O)cc1	0	?	-97	0	?
Cc1ccc(S(=O)(=O)NC(=O)C2(C)CCN2C(=O)c2ccccc2CCc2ccccc2)cc1 (configuration not stated)	0	0	0	0	0
Cc1ccc(Cl)cc1N1CCN(S(=O)(=O)c2c(C)[nH]c(C)c2C(=O)N2CCCCC2)CC1	0	?	?	0	16µM
Cc1ccc(SCCN2CCC(NC(=O)OCc3ccccc3)CCC2=O)cc1 (configuration not stated)	0	18µM	0	0	?
Cc1ccc(-c2csc3ncnc(Oc4ccc5c(C)cc(=O)oc5c4)c23)cc1	0	?	0	0	18µM
O=C(O)CCCCCCCCc1cn(CCc2c[nH]c3ccccc23)nn1	0	0	0	0	0
SMILES	HT1080NT lethal	DT40 TDP1 no CPT	IL1B secr inh	HT1080 IDH1KD tx	TDP1 cell CPT
CC(=O)c1c(C)[nH]c(C(=O)OCc2c(F)cccc2Cl)c1C	0	?	0	0	?
CCCCCn1cc2c(c1-c1ccccc1Br)c(=O)n(C)c(=O)n2C	-	11.6µM	-	-	11.6µM
COc1ccccc1NC(=O)c1ccc(S(=O)(=O)N2CCCC(C)C2)cc1 (configuration not stated)	0	0	0	0	0
O=C1CS(=O)(=O)C2(C(=O)N(Cc3ccccc3Cl)c3ccccc32)N1c1ccc(F)cc1 (configuration not stated)	-	16µM	-	-	15µM
O=C(Nc1ccccc1)c1sc(Cl)nc1-c1ccccc1	0	?	0	0	?
CCN=C1S/C(=C\c2cn(C(C)=O)nc2-c2ccccc2)C(=O)N1CC	0	?	0	0	16µM
O=C1c2cc(N3CCCC3)c([N+](=O)[O-])cc2C(=O)N1c1ccccc1	0	0	0	0	0
